A short description of test [1]: qHTS RealTime-Glo MT Cell Viability Assay in HEK293 cells - 0 hour (AID 1224880). Also: top concentration of the series differs between compounds; nearly all actives have a fitted effect of over 45% in size. An outline of the steps:
(§1)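 Measured as luminescence from the same continuously cultured HEK293 wells at successive time points (0, 8, 16, 24, 32, 40 h) after compound addition. Reagent present from seeding; dosing at 5 h; incubation 37 C.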
A general note: qHTS replaces the single test concentration by a dilution series.

A short description of test [2]: A CellTox Green Cytotoxicity Assay to monitor cytotoxicity in HepG2 cells - 0 hour (AID 1224882). Also: nearly all actives have a fitted effect of over 35% in size. An outline of the steps:
(§2)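 Fluorescent DNA-binding dye, 600 HepG2 cells/well, 5 h preincubation then compound in DMSO; same plates read at 0–40 h, 37 C.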

The nature of test [3]: A CellTox Green Cytotoxicity Assay to monitor cytotoxicity in HepG2 cells - 32 hour (AID 1224883). Also: nearly all actives have a fitted effect of over 50% in size. An outline of the steps:
as §2

The nature of test [4]: A CellTox Green Cytotoxicity Assay to monitor cytotoxicity in HEK293 cells - 8 hour (AID 1224884). Also: nearly all actives have a fitted effect of over 35% in size. An outline of the steps:
(§3)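 Homogeneous no-lysis format: HEK293 cell suspension mixed with CellTox Green reagent, seeded, incubated 5 h at 37 C/5% CO2, then dosed by pintool with compound in DMSO.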

Test [5] in a line: qHTS RealTime-Glo MT Cell Viability Assay in HepG2 cells - 16 hour (AID 1224885). Also: nearly all actives have a fitted effect of over 50% in size. An outline of the steps: (§4)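 Cell number in HepG2 cultures estimated from NanoLuc luminescence generated by metabolic reduction of a prosubstrate by living cells. The homogeneous, nonlytic format allowed repeated reads at 0, 8, 16, 24, 32 and 40 h of compound exposure.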
Test [6] can be described thus: qHTS RealTime-Glo MT Cell Viability Assay in HEK293 cells - 24 hour (AID 1224886). Also: top concentration of the series differs between compounds; nearly all actives have a fitted effect of over 50% in size. An outline of the steps: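 Homogeneous bioluminescent viability format in HEK293 cells (600 cells/well). Following 5 h at 37 C/5% CO2, 23 nL compound was pintooled; the signal was measured repeatedly during 40 h incubation.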
The nature of test [7]: qHTS RealTime-Glo MT Cell Viability Assay in HEK293 cells - 8 hour (AID 1224887). Also: top concentration of the series differs between compounds; nearly all actives have a fitted effect of over 50% in size. An outline of the steps:
as §1

Test [8] is described as follows: A CellTox Green Cytotoxicity Assay to monitor cytotoxicity in HEK293 cells - 16 hour (AID 1224888). Also: nearly all actives have a fitted effect of over 35% in size. The procedure, abridged: as §3
Test [9] can be described thus: qHTS RealTime-Glo MT Cell Viability Assay in HepG2 cells - 0 hour (AID 1224889). Also: nearly all actives have a fitted effect of over 50% in size. An outline of the steps: as §4
Test [10] in a line: A CellTox Green Cytotoxicity Assay to monitor cytotoxicity in HepG2 cells - 8 hour (AID 1224890). Also: nearly all actives have a fitted effect of over 45% in size. An outline of the steps:
as §2

Test [11] in a line: qHTS assay to identify small molecule antagonists of the estrogen receptor alpha (ER-alpha) signaling pathway using the BG1 cell line in the presence of 0.1 nM 17-beta-estradiol - cell viability counter screen (AID 1259241). Also: nearly all actives have a fitted effect of over 40% in size. The procedure, abridged: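 CellTiter-Fluor read (30 min, 37C) on ER-alpha/ERE-luc VM7Luc4E2 cells; 22 hr compound treatment; agonist 0.1 nM E2 final; same-well multiplex.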

A short description of test [12]: qHTS assay to identify small molecule antagonists of the androgen receptor (AR) signaling pathway using the MDA cell line in the presence of 0.5 nM R1881 - cell viability counter screen (AID 1259242). Also: nearly all actives have a fitted effect of over 45% in size. An outline of the steps: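 Human breast carcinoma MDA-kb2 cells, cultured without CO2, receive compounds alongside 0.5 nM (final) R1881 agonist. After 16 hr at 37C, viability is taken as live-cell protease signal.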

Test [13] in a line: qHTS assay to identify small molecule HDAC inhibitors (AID 1259364). Also: potency is read from the fitted curve at half-maximal effect.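 Also: wild-type HCT-116 cells with endogenous class I/II HDAC activity; nearly all actives have a fitted effect of over 45% in size.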 An outline of the steps:
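After a 2 hr compound incubation (37C, 5% CO2), HCT-116 cells seeded at 1,500/well the day before received HDAC-Glo reagent; signal read as luminescence after 30 min at room temperature.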

The nature of test [14]: qHTS assay to identify small molecule agonists of the sonic hedgehog signaling (Shh) pathway - cell viability counter screen (AID 1259366). Also: nearly all actives have a fitted effect of over 50% in size. Also: potency is read from the fitted curve at half-maximal effect. The procedure, abridged: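 Fluorescence from CellTiter-Fluor reports live cells in this counter screen. NIH/3T3-derived Gli1-Luc reporter cells receive test compounds for 24hr at 37C; reagent goes in at 23hr.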
The nature of test [15]: qHTS assay to identify small molecule antagonists of the sonic hedgehog signaling (Shh) pathway - cell viability counter screen (AID 1259367). Also: nearly all actives have a fitted effect of over 55% in size. Also: potency is read from the fitted curve at half-maximal effect. The procedure, abridged: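 Tox21 library chemicals were tested on a Gli1-Luc NIH/3T3 clone (2,000 cells/well) stimulated by conditioned medium; viability was quantified as fluorescence from CellTiter-Fluor reagent added at 23 hr.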

The target of test [16] is Estrogen receptor (Homo sapiens) (UniProt P03372). The experiment in a line: qHTS assay to identify small molecule antagonists of the estrogen receptor alpha (ER-alpha) signaling pathway using the BG1 cell line in the presence of 0.1 nM 17-beta-estradiol (AID 1259244). Also: nearly all actives have a fitted effect of over 50% in size. An outline of the steps:
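Seeding of stripped-serum-adapted VM7Luc4E2 cells, 24 h attachment, compound transfer, then 0.1 nM final 17beta-estradiol; after 22 h incubation, ONE-Glo reagent and luminescence reading.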

The nature of test [17]: qHTS assay to identify small molecule phospholipidosis (PLD) inducers (AID 1259344; active = well fitted curve in the direction sought with a large enough effect; an effect the other way counts as inactive or inconclusive; also: potency is read from the fitted curve at half-maximal effect). An outline of the steps: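 Image-based: LipidTOX Red pit count/intensity per well and per cell; HepG2, 24 h compound at 37 C, PFA fixation, Hoechst counterstain.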
Test [18] in a line: qHTS assay to identify small molecule HDAC inhibitors - cell viability counter screen (AID 1259365). The procedure, abridged: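 To flag cytotoxic hits, 1,500 wild-type HCT-116 cells per well, plated the day before, receive test compounds for 2hr at 37 C before CellTiter-Glo reagent and a luminescence read.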

Where “and” joins values, the source holds several entries; their conditions need not be identical. Equal entries are not always repeated. Results filed as inconclusive are left out. Some compounds were tested as several samples or in several runs, with calls that do not always agree. Calls of active or inactive are those of the source. Unless noted, calls follow the shape of the dose curve; as a rule, active = well fitted curve in the direction sought with a large enough effect in the repeat runs; inconclusive = weak or mixed curves; inactive = no such curve, though single readings can be large; an effect the other way counts as inactive or inconclusive.

Estrogen receptor (Homo sapiens), sequence (P03372 whole entry, looked up): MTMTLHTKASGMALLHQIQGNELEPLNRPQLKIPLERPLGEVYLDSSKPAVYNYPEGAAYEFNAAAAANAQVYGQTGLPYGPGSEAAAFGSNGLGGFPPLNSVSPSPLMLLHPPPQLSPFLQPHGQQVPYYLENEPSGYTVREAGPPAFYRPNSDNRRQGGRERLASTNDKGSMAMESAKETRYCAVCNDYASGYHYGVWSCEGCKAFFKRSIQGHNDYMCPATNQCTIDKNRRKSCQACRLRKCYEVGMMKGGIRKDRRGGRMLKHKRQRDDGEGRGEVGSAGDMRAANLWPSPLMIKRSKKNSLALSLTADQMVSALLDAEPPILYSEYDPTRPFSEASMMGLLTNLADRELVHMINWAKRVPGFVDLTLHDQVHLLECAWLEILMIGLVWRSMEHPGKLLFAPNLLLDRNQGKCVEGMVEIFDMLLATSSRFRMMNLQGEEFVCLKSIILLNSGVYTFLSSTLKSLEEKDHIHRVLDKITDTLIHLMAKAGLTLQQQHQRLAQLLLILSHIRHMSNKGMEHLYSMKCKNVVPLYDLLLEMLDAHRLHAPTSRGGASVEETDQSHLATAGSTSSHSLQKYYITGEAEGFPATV

Regarding `C/C=C/c1ccc2c(c1)OCO2`, the compound was classed as inactive in test [1], in test [5], in test [6], in test [7], in [9] and in test [11]. In test [12], the result was inactive. The Potency entry in test [2], in test [3], in [4], in test [8], in test [10] and in test [13] was “inactive” in each case. Besides, the Potency entry in test [14] and in [15] was “inactive” throughout.

As for `CN(C)C(=O)Nc1cccc(C(F)(F)F)c1`, the call in test [1], in [5], in test [6], in [7], in test [9] and in [11] was inactive. Moreover, the result in test [12] was inactive. Further, the Potency result in test [2], in test [3], in test [4], in test [10], in test [13] and in [14] was “inactive” each time. Moreover, in test [15], the Potency result is “inactive”.

On to `COc1cc(-c2ccc(N)c(OC)c2)ccc1N`, for which the compound was classed as inactive in test [1], in test [5], in test [6], in test [7], in [9] and in [11]. In addition, in test [12], the result was inactive. The Potency entry in test [2], in test [3], in test [4], in [10], in test [14] and in [15] was “inactive” each time. In addition, the Potency result in test [13] is “inactive and 27.3 µM (active)”.

As to `ClC(Cl)c1ccccc1`, the result in test [1], in test [5], in test [6], in test [7], in test [9] and in test [11] was inactive. In addition, the result in test [12] was inactive. Also, the Potency entry in [2], in [3], in [4], in test [8], in test [10] and in [16] was “inactive” throughout. The Potency result in test [13], in test [14] and in test [15] was “inactive” in each case.

With `Nc1ccc(N)cc1`, the call in test [1], in test [5], in test [6], in [7], in test [9] and in [11] was inactive. The outcome in [12] and in [18] was inactive. Further, the Potency result in [2], in [3], in test [4], in [8], in test [10] and in [17] was “inactive” throughout. Moreover, the Potency result in test [13] is “inactive”. For the same compound, the Potency in test [14] was 61.4 µM (active) and inactive; in [15] it was 61.4 µM (active) and 54.5 µM (active) and inactive.

In the case of `Cc1ccc(N=C=O)cc1N=C=O`, the call in test [1], in test [5], in [6], in test [7], in [9] and in [11] was inactive. Besides, the outcome in [12] and in [18] was inactive. In addition, the Potency entry in test [2], in test [3], in [4], in test [8], in [10] and in [13] was “inactive” each time. Also, the Potency result in test [14] and in test [15] was “inactive” throughout.

Turning to `C[C@]12CC[C@H](O)CC1=CC[C@@H]1[C@@H]2CC[C@]2(C)C(=O)CC[C@@H]12`, the result in test [1], in test [5], in test [6], in [7], in [9] and in test [11] was inactive. Further, the outcome in test [12] was inactive. Besides, the Potency entry in test [2], in test [3], in test [4], in test [10], in [16] and in [13] was “inactive” throughout. The Potency result in [14] and in test [15] was “inactive” throughout. For the same compound, in test [17], the Potency was 10 µM (active).

Turning to `O=S(=O)(O)OOS(=O)(=O)O`, the compound was classed as inactive in [1], in test [5], in [6], in test [7], in test [9] and in test [11]. Moreover, the result in [12] and in [18] was inactive. In addition, the Potency entry in [2], in test [3], in [4], in test [10], in test [13] and in [14] was “inactive” throughout. Also, the Potency entry in [15] is “inactive”.

Take `CNc1cnn(-c2cccc(C(F)(F)F)c2)c(=O)c1Cl`: the compound was classed as inactive in test [1], in [5], in test [6], in test [7], in test [9] and in test [11]. In addition, the result in test [12] and in test [18] was inactive. The Potency result in test [2], in test [3], in test [4], in test [8], in test [10] and in [14] was “inactive” each time. The Potency result in test [15] was “inactive”. The Potency entry in test [13] was “inactive and 30.6 µM (active)”.

Take `Cc1ccccc1N`: the compound was called inactive in test [1], in [5], in test [6], in test [7], in test [9] and in test [11]. Besides, the result in test [12] and in [18] was inactive. In addition, the Potency entry in test [2], in test [3], in test [4], in [8], in test [10] and in [13] was “inactive” each time. The Potency result in test [14] and in test [15] was “inactive” in each case.

Consider `CCCCC(CC)C(=O)Cl` (configuration not stated), for which the compound was called inactive in [1], in test [5], in test [6], in test [7], in test [9] and in test [11]. The result in test [12] was inactive. For the same compound, the Potency result in test [2], in [3], in test [4], in test [8], in test [10] and in test [16] was “inactive” throughout. The Potency result in test [13], in test [14] and in [15] was “inactive” throughout.

In the case of `OCC(O)CCl` (configuration not stated), the result in [1], in test [5], in [6], in [7], in test [9] and in test [11] was inactive. The result in [12] and in test [18] was inactive. For the same compound, the Potency entry in test [2], in test [3], in [4], in [10], in test [16] and in test [13] was “inactive” each time. In addition, the Potency result in test [14] and in test [15] was “inactive” each time.

The values are drawn from PubChem BioAssay (Tox21).
